The supplement of paper PMC12067093, “Discovery and optimisation of a covalent ligand for TRIM25 and its application to targeted protein ubiquitination” (Chemical Science, 2025)
About 21,000 targets were measured; listed, in parts, are those with the largest changes and a random draw of the rest.

The targets below were run with Cc1cc(ccc1-c1ccccc1)C(=O)N1CCCN(CC1)C(=O)CCl [compound 10] (assay: probe-labelled cysteine peptide fold change vs DMSO (competition) (log2 fold change); higher = less target engagement (more negative = stronger competition)). Conditions: 50 µM; THP-1; incubation time: 4 h.
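Note: competitive profiling in live THP-1 cells: cysteine peptides tagged with an iodoacetamide desthiobiotin (IA-DTB) probe, intensity after compound treatment relative to DMSO-treated cells.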

Target	probe-labelled cysteine peptide fold change
GLRX_P35754_26_VVVFIKPTCPYCR (UniProt P35754)	-3.44
FHL2_Q14192_275_GFLTERDDILCPDCGK (UniProt Q14192)	-0.163
FOS_P01100_204_EKLEFILAAHRPACK (UniProt P01100)	1.53
GSDMD_P57764_38_RVVQELDHGGEFIPVTSLQSSTGFQPYCLVVR (UniProt P57764)	-0.375
FHOD1_Q9Y613_43_APTCSLDGALPLGAQIPAVHR (UniProt Q9Y613)	0.425
GLA_P06280_56_FMCNLDCQEEPDSCISEK (UniProt P06280)	-0.0872
GFI1_Q99684_155_GAGLGLFCEPAPEPGHPAALYGPK (UniProt Q99684)	1.62
HCK_P08631_241_LSVPCMSSK (UniProt P08631)	0.102
HAUS6_Q7Z4H7_662_VISDCECVPQK (UniProt Q7Z4H7)	-0.547
HK3_P52790_840_AAQLCGAGVAAVVEK (UniProt P52790)	-0.0558
GSPT1_P15170_464_TAGTICLETFK (UniProt P15170)	0.0941
GATD3B_A0A0B4J2D5_177_EFHQAGKPIGLCCIAPVLAAK<|>GATD3A_P0DPI2_177_EFHQAGKPIGLCCIAPVLAAK (UniProt P0DPI2)	-1.98
HLA-C_P04222_345+364_GGSCSQAASSNSAQGSDESLIACKA (UniProt P04222)	-1.66
GRN_P28799_178_CITPTGTHPLAK (UniProt P28799)	-0.341
GDAP2_Q9NXN4_148_TAAESSLYSCYR (UniProt Q9NXN4)	0.00868
HERC2_O95714_1037_ISSCLDFEQHSR (UniProt O95714)	0.321
HINT1_P49773_38_CLAFHDISPQAPTHFLVIPK (UniProt P49773)	0.0613
HEATR3_Q7Z4Q2_57_ECACAGLAR (UniProt Q7Z4Q2)	-4.94
HINT3_Q9NQE9_66+73_QDPGTELLHCENEDLICFK (UniProt Q9NQE9)	-0.532
HDAC6_Q9UBN7_539_PATEAELLTCHSAEYVGHLR (UniProt Q9UBN7)	0.302
GSK3B_P49841_335_LTPLEACAHSFFDELRDPNVK (UniProt P49841)	0.0393
GRHPR_Q9UBQ7_29_AADCEVEQWDSDEPIPAK (UniProt Q9UBQ7)	-0.167
GIT1_Q9Y2X7_576_KGVSASAVPFTPSSPLLSCSQEGSR (UniProt Q9Y2X7)	-0.788
GNB1_P62873_294_LLLAGYDDFNCNVWDALK (UniProt P62873)	0.17
GFPT1_Q06210_264_VDSTTCLFPVEEK (UniProt Q06210)	0.203
GTF3C4_Q9UKN8_376_CVPLYHPYQK (UniProt Q9UKN8)	0.144
GEMIN5_Q8TEQ6_82_VSGFTFSHHPGQYNLCATSSDDGTVK (UniProt Q8TEQ6)	0.148
GTF2B_Q00403_34+37_AGDMICPECGLVVGDR (UniProt Q00403)	0.0895
